# Assay results: PubChem BioAssay AID1159580 (chemical genetic matrix, 2015)
# About 2,000 (36%) of roughly 5,500 compounds were called active. About 18% were inconclusive and are not listed. This is one part of the list. Values without a mark were called inactive. Cut-off read from the data, not from the text of the source: active = normalized growth mostly below about 0.91 (no sharp cut-off); inconclusive = no clear call, values can overlap the other calls; inactive = mostly above about 0.92.
# Assay: chemical genetic growth profiling, strain panel (AID 1159580);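 note: tested at 20 µM; growth read once vehicle control cultures reached saturation at 30 °C; 1 = growth at the plate median or of vehicle wells; lower values mean less growth of the strain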
# Conditions: growth OD
# [1] = S. cerevisiae deletion strains, locus YAL013W, strain DEP1, stronger effect = lower value
# [2] = S. cerevisiae deletion strains, locus YBR229C, strain ROT2, stronger effect = lower value
# [3] = S. cerevisiae deletion strains, locus YDL101C, strain DUN1, stronger effect = lower value
# [4] = S. cerevisiae deletion strains, locus YDR150W, strain NUM1, stronger effect = lower value
# [5] = S. cerevisiae deletion strains, locus YEL061C, strain CIN8, stronger effect = lower value
# [6] = S. cerevisiae deletion strains, locus YGR078C, strain PAC10, stronger effect = lower value
# [7] = S. cerevisiae deletion strains, locus YGR229C, strain SMI1, stronger effect = lower value
# [8] = S. cerevisiae deletion strains, locus YHR030C, strain SLT2, stronger effect = lower value
# [9] = S. cerevisiae deletion strains, locus YHR087W, strain rtc3, stronger effect = lower value
# [10] = S. cerevisiae deletion strains, locus YJR043C, strain POL32, stronger effect = lower value
# [11] = S. cerevisiae deletion strains, locus YJR075W, strain HOC1, stronger effect = lower value
# [12] = S. cerevisiae deletion strains, locus YLR039C, strain RIC1, stronger effect = lower value
# [13] = S. cerevisiae deletion strains, locus YLR058C, strain SHM2 (second series), stronger effect = lower value
# [14] = S. cerevisiae deletion strains, locus YLR085C, strain ARP6, stronger effect = lower value
# [15] = S. cerevisiae deletion strains, locus YLR262C, strain YPT6, stronger effect = lower value
# [16] = S. cerevisiae deletion strains, locus YML094W, strain GIM5, stronger effect = lower value
# [17] = S. cerevisiae deletion strains, locus YMR219W, strain ESC1, stronger effect = lower value
# [18] = S. cerevisiae deletion strains, locus YMR263W, strain SAP30, stronger effect = lower value
# [19] = S. cerevisiae deletion strains, locus YNL153C, strain GIM3, stronger effect = lower value
# [20] = S. cerevisiae deletion strains, locus YNL298W, strain CLA4 (second series), stronger effect = lower value
# [21] = S. cerevisiae deletion strains, locus YNL322C, strain KRE1, stronger effect = lower value
# [22] = S. cerevisiae deletion strains, locus YNR030W, strain Alg12, stronger effect = lower value
# [23] = S. cerevisiae deletion strains, locus YOL006C, strain TOP1, stronger effect = lower value
# [24] = S. cerevisiae deletion strains, locus YPL055C, strain LGE1, stronger effect = lower value
# [25] = S. cerevisiae deletion strains, locus YPL241C, strain CIN2, stronger effect = lower value
# [26] = S. cerevisiae deletion strains, locus YPR135W, strain CTF4, stronger effect = lower value
# [27] = S. cerevisiae strains, strain wild type, stronger effect = lower value
structure (smiles),measurement,setting,value
COc1cccc(-c2nc(C#N)c(N)o2)c1,normalized growth,[1],0.987
same,normalized growth,[2],0.996
same,normalized growth,[3],0.995
same,normalized growth,[4],0.983
same,normalized growth,[5],1.02
same,normalized growth,[6],0.996
same,normalized growth,[7],0.938 (active)
same,normalized growth,[8],0.708
same,normalized growth,[9],1
same,normalized growth,[10],0.968
same,normalized growth,[11],0.992
same,normalized growth,[12],0.945
same,normalized growth,[13],0.99
same,normalized growth,[14],0.79
same,normalized growth,[15],0.979
same,normalized growth,[16],1.01
same,normalized growth,[17],0.989
same,normalized growth,[18],0.944
same,normalized growth,[19],0.987
same,normalized growth,[20],0.946
same,normalized growth,[21],1.01
same,normalized growth,[22],0.989
same,normalized growth,[23],0.796
same,normalized growth,[24],0.966
same,normalized growth,[25],0.953
same,normalized growth,[26],0.871
same,normalized growth,[27],0.958
c1cc2c(cc1N=C1SCC3CCCCN13)OCO2 (configuration not stated),normalized growth,[1],1
same,normalized growth,[2],1.01
same,normalized growth,[3],1.02
same,normalized growth,[4],1.05
same,normalized growth,[5],0.991
same,normalized growth,[6],1.01
same,normalized growth,[7],0.997
same,normalized growth,[8],1.05
same,normalized growth,[9],0.995
same,normalized growth,[10],1.03
same,normalized growth,[11],1.03
same,normalized growth,[12],0.983
same,normalized growth,[13],1
same,normalized growth,[14],0.932
same,normalized growth,[15],1.12
same,normalized growth,[16],0.973
same,normalized growth,[17],1
same,normalized growth,[18],1.01
same,normalized growth,[19],1.02
same,normalized growth,[20],0.974
same,normalized growth,[21],1
same,normalized growth,[22],1
same,normalized growth,[24],0.996
same,normalized growth,[25],0.953
same,normalized growth,[26],1.05
same,normalized growth,[27],1
NC(=S)COc1ccccc1Cl,normalized growth,[1],0.998
same,normalized growth,[2],0.985
same,normalized growth,"S. cerevisiae deletion strains, locus YCL061C, strain MRC1, stronger effect = lower value",1
same,normalized growth,[3],1
same,normalized growth,"S. cerevisiae deletion strains, locus YDL134C, strain PPH21, stronger effect = lower value",0.981
same,normalized growth,[4],0.998
same,normalized growth,[5],0.931
same,normalized growth,[6],1.03
same,normalized growth,[8],0.794
same,normalized growth,[9],1.04
same,normalized growth,"S. cerevisiae deletion strains, locus YJL187C, strain SWE1, stronger effect = lower value",0.983
same,normalized growth,[10],0.994
same,normalized growth,[11],1.01
same,normalized growth,"S. cerevisiae deletion strains, locus YKL190W, strain CNB1, stronger effect = lower value",0.968
same,normalized growth,[12],0.796
same,normalized growth,[13],0.982
same,normalized growth,[14],0.624 (active)
same,normalized growth,[15],0.887
same,normalized growth,[16],0.947
same,normalized growth,[17],0.982
same,normalized growth,[18],1.01
same,normalized growth,[19],0.971
same,normalized growth,[20],0.799 (active)
same,normalized growth,[21],0.994
same,normalized growth,[22],0.95
same,normalized growth,[23],0.294 (active)
same,normalized growth,[24],1.04
same,normalized growth,[25],0.891
same,normalized growth,[26],0.801
